Measured values from PubChem BioAssay.
Activity calls are given as the source filed them.

Assays:
[1] = binders of probe aFSTL3 on microarray, primary screen, stem cell growth factor project, biochemical, small-molecule microarray, fluorescence 635/667 (AID 1064); settings: higher = more signal;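 further: measures binding of the biotinylated anti-FSTL3 antibody to printed compounds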
[2] = binders from COS7 lysate, DM2A8 probe, primary screen, torsin A project, cell lysate, small-molecule microarray, fluorescence 635/667 (AID 1065); settings: higher = more signal, COS7 lysate expressing mutant human TOR1A
[3] = binders of probe aFGF2 on microarray, primary screen, stem cell growth factor project, biochemical, small-molecule microarray, fluorescence 635/667 (AID 1067); settings: higher = more signal;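 further: measures binding of biotinylated aFGF2 protein to printed compounds on slides; z-score merges feature fluorescence and signal-to-noise across triplicate slides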
[4] = binders of probe aFGF10 on microarray, primary screen, stem cell growth factor project, biochemical, small-molecule microarray, fluorescence 635/667 (AID 1071); settings: higher = more signal;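 further: score merges 667 nm spot intensity and signal to noise from triplicate slides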
[5] = target: Neurogenic locus notch homolog protein 2 (Homo sapiens) (UniProt Q04721); experiment: Notch2 binders on small-molecule microarrays, primary screen, biochemical, small-molecule microarray, 635 nm fluorescence, stem cell growth factors (AID 1073); settings: Notch2 binding, higher = more signal
Neurogenic locus notch homolog protein 2 (Homo sapiens), sequence (Q04721 whole entry, looked up, canonical isoform): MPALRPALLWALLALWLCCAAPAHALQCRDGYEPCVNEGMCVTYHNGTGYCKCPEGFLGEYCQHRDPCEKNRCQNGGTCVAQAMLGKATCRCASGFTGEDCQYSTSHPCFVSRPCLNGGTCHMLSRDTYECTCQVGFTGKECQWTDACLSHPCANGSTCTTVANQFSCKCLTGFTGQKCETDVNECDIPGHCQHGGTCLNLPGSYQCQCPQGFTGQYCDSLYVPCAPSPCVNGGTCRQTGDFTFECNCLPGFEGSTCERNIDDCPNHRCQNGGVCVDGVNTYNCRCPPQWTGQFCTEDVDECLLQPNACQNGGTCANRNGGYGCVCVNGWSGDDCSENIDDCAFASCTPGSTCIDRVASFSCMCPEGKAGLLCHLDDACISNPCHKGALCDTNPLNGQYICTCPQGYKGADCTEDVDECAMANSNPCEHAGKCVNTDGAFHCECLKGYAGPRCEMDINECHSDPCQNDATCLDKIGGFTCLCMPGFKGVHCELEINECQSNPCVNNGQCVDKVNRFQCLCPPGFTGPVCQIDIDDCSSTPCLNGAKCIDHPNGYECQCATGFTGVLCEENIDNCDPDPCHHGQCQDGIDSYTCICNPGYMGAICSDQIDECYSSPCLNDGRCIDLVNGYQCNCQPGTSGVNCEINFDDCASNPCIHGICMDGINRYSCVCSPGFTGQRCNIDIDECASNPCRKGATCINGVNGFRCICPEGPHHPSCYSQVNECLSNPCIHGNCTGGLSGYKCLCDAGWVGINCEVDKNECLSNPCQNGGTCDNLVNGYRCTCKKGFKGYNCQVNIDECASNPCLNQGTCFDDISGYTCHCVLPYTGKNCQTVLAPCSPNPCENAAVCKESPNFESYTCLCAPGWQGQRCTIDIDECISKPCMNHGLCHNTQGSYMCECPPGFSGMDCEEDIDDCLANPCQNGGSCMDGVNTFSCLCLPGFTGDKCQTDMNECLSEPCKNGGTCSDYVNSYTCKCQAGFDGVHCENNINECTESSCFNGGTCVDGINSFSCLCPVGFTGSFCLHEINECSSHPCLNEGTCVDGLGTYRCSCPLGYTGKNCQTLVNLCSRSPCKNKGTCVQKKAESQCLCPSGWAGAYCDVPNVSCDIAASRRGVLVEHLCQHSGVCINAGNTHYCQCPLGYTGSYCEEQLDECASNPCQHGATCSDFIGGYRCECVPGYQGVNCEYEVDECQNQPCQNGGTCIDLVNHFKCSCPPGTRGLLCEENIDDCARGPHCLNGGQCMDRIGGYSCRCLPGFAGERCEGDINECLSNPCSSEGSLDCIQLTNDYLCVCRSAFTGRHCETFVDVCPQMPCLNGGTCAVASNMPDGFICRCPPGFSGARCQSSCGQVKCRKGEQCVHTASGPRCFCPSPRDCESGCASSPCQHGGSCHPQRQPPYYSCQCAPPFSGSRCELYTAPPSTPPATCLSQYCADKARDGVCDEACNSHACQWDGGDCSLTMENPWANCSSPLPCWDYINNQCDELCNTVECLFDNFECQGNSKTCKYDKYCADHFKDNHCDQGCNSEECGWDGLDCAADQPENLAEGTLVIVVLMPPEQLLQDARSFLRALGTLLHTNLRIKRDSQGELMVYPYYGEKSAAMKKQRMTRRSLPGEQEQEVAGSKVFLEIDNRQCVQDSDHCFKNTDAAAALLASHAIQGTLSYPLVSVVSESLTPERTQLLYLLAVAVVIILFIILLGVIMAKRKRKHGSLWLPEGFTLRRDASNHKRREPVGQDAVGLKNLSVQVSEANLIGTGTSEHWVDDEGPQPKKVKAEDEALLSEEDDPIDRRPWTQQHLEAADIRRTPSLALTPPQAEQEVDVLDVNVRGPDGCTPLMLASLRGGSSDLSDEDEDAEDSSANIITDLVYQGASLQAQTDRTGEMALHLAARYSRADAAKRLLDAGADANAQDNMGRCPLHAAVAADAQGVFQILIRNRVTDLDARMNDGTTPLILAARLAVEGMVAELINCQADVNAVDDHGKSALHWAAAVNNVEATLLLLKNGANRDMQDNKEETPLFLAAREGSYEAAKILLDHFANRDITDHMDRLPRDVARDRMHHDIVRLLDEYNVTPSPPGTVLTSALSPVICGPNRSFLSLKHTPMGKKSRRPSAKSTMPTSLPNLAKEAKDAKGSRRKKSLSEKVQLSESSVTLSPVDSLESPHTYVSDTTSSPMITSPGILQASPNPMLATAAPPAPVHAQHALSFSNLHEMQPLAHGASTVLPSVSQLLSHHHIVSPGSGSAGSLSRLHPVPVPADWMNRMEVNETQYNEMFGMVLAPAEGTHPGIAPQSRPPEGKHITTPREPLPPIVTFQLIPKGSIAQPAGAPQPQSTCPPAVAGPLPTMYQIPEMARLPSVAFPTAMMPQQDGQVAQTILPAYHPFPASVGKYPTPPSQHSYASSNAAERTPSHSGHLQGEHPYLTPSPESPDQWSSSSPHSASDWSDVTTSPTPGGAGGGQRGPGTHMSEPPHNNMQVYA

[6] = target: Pro-neuregulin-1, membrane-bound isoform (Homo sapiens) (UniProt Q02297); experiment: NRG1 binders on small-molecule microarrays, primary screen, psychiatric disease protein project, biochemical, small-molecule microarray, fluorescence 635/667 (AID 1075); settings: NRG1 binding, 635 nm fluorescence, higher = more signal;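 further: score combines 667 nm spot fluorescence with signal to noise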
Pro-neuregulin-1, membrane-bound isoform (Homo sapiens), sequence (Q02297 whole entry, looked up, the tested form may be a part, canonical isoform): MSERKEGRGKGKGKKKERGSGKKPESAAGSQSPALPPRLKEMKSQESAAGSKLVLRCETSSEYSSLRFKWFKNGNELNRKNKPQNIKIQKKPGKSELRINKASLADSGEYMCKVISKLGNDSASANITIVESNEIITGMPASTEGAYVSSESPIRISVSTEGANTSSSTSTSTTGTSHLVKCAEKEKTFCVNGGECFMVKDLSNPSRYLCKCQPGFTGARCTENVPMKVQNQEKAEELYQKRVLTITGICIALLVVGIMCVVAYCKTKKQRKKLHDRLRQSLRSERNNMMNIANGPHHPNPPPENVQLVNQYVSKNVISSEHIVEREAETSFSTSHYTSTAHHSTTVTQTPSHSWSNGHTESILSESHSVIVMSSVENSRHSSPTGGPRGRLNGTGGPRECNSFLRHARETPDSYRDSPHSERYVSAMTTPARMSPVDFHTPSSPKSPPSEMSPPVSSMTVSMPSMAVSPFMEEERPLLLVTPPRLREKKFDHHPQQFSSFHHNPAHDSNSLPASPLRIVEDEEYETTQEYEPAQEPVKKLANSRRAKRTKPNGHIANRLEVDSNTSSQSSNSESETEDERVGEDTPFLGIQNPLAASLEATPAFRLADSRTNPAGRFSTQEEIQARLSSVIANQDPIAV

[7] = test system: Neuregulin-1 EGF-like domain; experiment: binders of neuregulin-1 EGF-like domain, primary screen, biochemical, small-molecule microarray, 635 nm fluorescence (AID 1081); settings: small-molecule microarray binding, higher = more signal;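 further: binding of the protein to compounds printed on small-molecule microarray slides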
[8] = FRG1 promoter luciferase signal modulators, primary screen, FRG1 inhibition for FSHD, cell-based, C2C12 myotubes, firefly/Renilla luciferase, luminescence (AID 1084); settings: higher = more signal, called active from +8 up or from −8 down
[9] = binders of probe aFST on microarray, primary screen, stem cell growth factor project, biochemical, small-molecule microarray, fluorescence 635/667 (AID 1086); settings: higher = more signal;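 further: score merges 667 nm fluorescence with signal-to-noise of each printed compound spot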
[10] = binders of probe aHhip on microarray, primary screen, stem cell growth factor project, biochemical, small-molecule microarray, fluorescence 635/667 (AID 1087); settings: higher = more signal;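 further: score merges spot fluorescence at 667nm with spot signal to noise ratio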

SMILES	composite z-score [1]	composite z-score [2]	composite z-score [3]	composite z-score [4]	composite z-score [5]	composite z-score [6]	composite z-score [7]	z-score [8]	composite z-score [9]	composite z-score [10]
C=CC[C@]1(C(=O)NCCCOC)N=C(c2ccc(OCCCO)cc2)O[C@H]1c1ccccc1	0.272	-0.188	0.0823	-0.179	-0.664	1.87	1.33	0.364 (inactive)	1.04	-0.0237
CCOC(=O)C[C@H]1[C@H](OC(=O)Cc2ccc3c(c2)OCO3)[C@@H](NC(=O)c2ccccc2)c2cc(OCCCO)ccc2N1C(=O)Cc1ccc(OC)cc1	-0.483	0.147	-0.0038	0.306	0.523	0.726	0.049	-2.56 (inactive)	-0.249	-0.261
C=CCC(OC(C)=O)[C@@H]1[C@@H](N(Cc2ccc(-c3cccc(C(F)(F)F)c3)o2)C(=O)c2cccc3ccccc23)c2cc(OCCCO)ccc2N1C(=O)c1ccc2ccccc2n1 (stereo not given in full)	0.672	0.584	-0.0242	0.232	-0.381	0.0262	-0.393	-0.147 (inactive)	-0.111	0.185
CC(=O)NCCCC[C@@H]1NC(=O)[C@@H]2C[C@H](C(=O)NCCCCCC[N+](C)(C)C)[C@H](c3ccc(O)cc3)N2C1=O	0.101	0.437	-0.224	0.204	0.472	0.148	1.23	3.02 (inactive)	-0.0677	0.0881
C=CCC(OC(C)=O)[C@@H]1[C@@H](N(Cc2ccc(-c3ccccc3)cc2)C(=O)c2cccc3ccccc23)c2cc(OCCCO)ccc2N1C(=O)c1ccc2ccccc2c1 (stereo not given in full)	-0.254	-0.0509	-0.0973	0.246	0.045	-0.179	-0.172	-0.891 (inactive)	0.277	-0.0672
CCCC[C@H]1OB(O)C[C@H]2C1=C(C)C[C@H]1C(=O)C=CC(=O)[C@H]12	-0.567	-0.0474	-0.0887	0.309	0.425	0.532	0.698	0.358 (inactive)	0.189	0.176
NC(=O)N1C(=O)C2C(C1=O)C1C=C(CCCO)C2C(c2ccc(CN3CCCC3)cc2)N1Cc1cccc(OC(F)(F)F)c1 (stereo not given)	-0.0367	0.145	0.028	0.173	0.185	-0.299	1.03	-0.0987 (inactive)	0.0635	-0.0296
COCCOC(=O)N1C(=O)[C@@]2(c3cc(C#CC4=CCCCC4)ccc31)[C@H](c1ccc(OCCO)cc1)N1[C@H](c3ccccc3)[C@H](c3ccccc3)OC(=O)[C@H]1[C@@H]2C(=O)N1CCCCCCC1	2.32	0.945	0.303	0.474	1.37	1.07	1.13	-1.62 (inactive)	2.12	1.9
COCCn1c(C(=O)N2CCCC2)cc2c1C[C@H]1CN(C(=O)c3ccccc3)[C@@](Cc3ccccc3)(C(=O)OC)[C@@H]21	0.288	1.16	0.576	0.888	1.11	2.16	1.42	2.7 (inactive)	1.11	0.688
CC(C)C[C@@H]1NC(=O)C([C@@H](C)OCc2ccccc2)NC(=O)[C@@]23C(=O)N[C@@H](Cc4ccccc4)C2[C@H](C)[C@@]2(C)O[C@H]2C3/C=C/CC/C=C/CNC1=O (stereo not given in full)	-0.38	0.924	-0.0841	0.379	0.319	1.11	0.979	1.49 (inactive)	0.0793	-0.353
O=C1OCCC=C[C@H]2OC34C=CCN(CCN5CCOCC5)C(=O)[C@H]3N(CCCO)C(=O)[C@@H]4C12 (stereo not given in full)	-0.0143	-2.48	-0.14	-0.776	-0.956	0.399	-0.873	0.122 (inactive)	-0.272	-0.0994
[N-]=[N+]=NCc1ccccc1C[C@]1(C(=O)N2CCCCC2)N=C(c2ccc(OCCCO)cc2)O[C@H]1c1ccccc1	0.393	0.449	-0.0165	0.39	1.07	0.618	0.849	-4.27 (inactive)	0.485	0.0722
CC(C)C[C@H]1NC(=O)[C@@H](C)NC(=O)[C@@]23C(=O)N[C@@H](Cc4ccccc4)C2[C@H](C)[C@@]2(C)O[C@H]2C3/C=C/C/C=C\CNC1=O (stereo not given in full)	-0.112	-0.0039	-0.185	0.346	0.125	0.483	0.798	1.85 (inactive)	-0.141	-0.121
COCCOC(=O)N1C(=O)[C@@]2(c3cc(C#CC4=CCCCC4)ccc31)[C@H](C(=O)N1CCc3cc(OC)c(OC)cc3C1)[C@H]1C(=O)O[C@H](c3ccccc3)[C@H](c3ccccc3)N1[C@@H]2c1ccc(O)cc1	-0.0908	0.271	0.0216	1.15	1.5	1.79	1.25	-0.514 (inactive)	0.153	0.0515
COC(=O)C1=CC(CCCO)=CC(c2ccc(CN3CCCC3)cc2)N(Cc2sc3ccccc3c2Cl)C=C1C(=O)OC (stereo not given)	0.688	2.31	0.321	1.31	1.73	2.43	1.32	-0.591 (inactive)	1.21	0.167
C=C(CCCC)/C(=C/C[C@H](OC(C)=O)c1cccc(OCCO)c1)c1cc(C(=O)OC)ccc1OC	0.0336	-0.325	-0.0852	-0.0418	-0.393	-0.578	0.131	-0.502 (inactive)	-0.221	-0.201
NCCCC[C@@H]1NC(=O)[C@H]2C[C@@H](C(=O)O)[C@@H](c3cccc(OCCO)c3)N2C1=O	1.34	1.57	0.097	0.856	1.61	2.05	1.4	0.805 (inactive)	2.16	-0.0474
